AmpC inh detg = AmpC beta-lactamase inhibition with detergent present; hit rate 0.041% among 370,000; Potency, µM (doses to about 114 µM), for the others: top-dose activity change, negative = inhibition, actives largely listed as inhibitors; AmpC hydrolysis of nitrocefin, absorbance 480 nm, 0.01% Triton; AID 485294;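 also: potency is read from the fitted curve at half-maximal effect; 0% = no-compound wells and -100% = no-enzyme wells; nearly all actives have a fitted effect of over 25% in size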
Target sequence (P00811 whole entry, looked up): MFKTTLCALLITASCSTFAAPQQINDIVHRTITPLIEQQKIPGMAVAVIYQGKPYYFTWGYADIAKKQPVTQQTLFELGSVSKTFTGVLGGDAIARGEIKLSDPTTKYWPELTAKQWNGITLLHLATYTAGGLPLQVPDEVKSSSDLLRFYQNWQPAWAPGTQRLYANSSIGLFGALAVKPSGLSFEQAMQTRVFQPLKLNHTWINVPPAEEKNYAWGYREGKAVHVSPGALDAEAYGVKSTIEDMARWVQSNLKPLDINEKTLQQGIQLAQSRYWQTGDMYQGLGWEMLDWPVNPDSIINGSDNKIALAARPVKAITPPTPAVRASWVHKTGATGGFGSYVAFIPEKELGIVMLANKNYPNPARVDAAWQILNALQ
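AmpC (5.3 nM in the dispensed reagent) in 20 mM phosphate pH 7.0 with 0.01% (detergent screen) or 0.0001% Triton X-100 was preincubated with compounds for 15 min at room temperature. Nitrocefin was then added from an 800 uM solution, and hydrolysis was followed at 480 nm.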
FMDV antiviral = foot and mouth disease virus antiviral activity. FMDV antiviral cell-based qHTS. Potency, µM (titrated, usually from 57.9 µM), for the others: top-dose activity change, negative = inhibition, most hits filed as inhibitors. hit rate 1.2% among 410,000; calls by dose curve; tested in HEK293T cells; also: read-out not given here; potency is read from the fitted curve at half-maximal effect; nearly all actives have a fitted effect of over 45% in size
HCMV inh = inhibitors of human cytomegalovirus | HFF cells, HCMV-luciferase reporter, 72 h; active compounds read low | activity change, negative = inhibition, % at 57.5 µM | hit rate 4.5% among 410,000 | AID 1259415; in the data active = activity change below about -60%; inconclusive = no clear call, values can overlap the other calls; inactive = above about -39%
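Cell-based, HFFs, 1000 cells/well, 16 h 37C; cpds in DMSO + HCMV-luc, MOI 1 PFU/cell; 72 h 37C; OneGlo luminescence after 5 min RT; norm. to buffer vs Salinomycin 10uM.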
HCV inhibitor = HCV inhibition | hit rate 3.4% among 340,000 | Huh7.5.1 HCVcc-Cre infection, luciferase reporter, 44 h | Potency, µM (top dose mostly 41.8 µM), for the others: at the top dose activity change, negative = inhibition, hits mostly inhibitors; also: potency is read from the fitted curve at half-maximal effect
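Cells (1,000/well) were plated 4 h before compound, then infected with HCVcc-Cre virus (~0.5 moi). After 44 h further culture, infection was read as luciferase luminescence following a 15 min substrate incubation at room temperature.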
AmpC no deterg = AmpC beta-lactamase inhibition without detergent; P00811; Potency, µM (titrated, usually from 57.1 µM), inactives show at the highest dose activity change, negative = inhibition, hits mostly inhibitors; AmpC nitrocefin hydrolysis, absorbance 480 nm, 0.0001% Triton; hit rate 0.52% among 330,000;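 also: potency is read from the fitted curve at half-maximal effect; plate controls were no compound for no effect and no enzyme for full effect; nearly all actives have a fitted effect of over 20% in size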
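20 mM phosphate pH 7.0 + 0.01% (detergent screen) or 0.0001% Triton X-100; 5.3 nM AmpC reagent; cpd preinc 15 min RT; nitrocefin (800 uM stock) to start; A480 q20 s × 4 min; Activity was normalised to no-enzyme and no-compound control wells.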
* = called active by the depositor; ? = inconclusive; . = not tested or not shown; ! = not confirmed by another sample; [ ] = dose if it differs, or a comment. Sampled rows, rich in hits. Any-hit rate of the full collection: about 7.3%. Unless noted, calls follow the shape of the dose curve; as a rule, active = well fitted curve in the direction sought with a large enough effect; inconclusive = small, poorly fitted or top-dose-only effect, or another doubt; inactive = no such curve, though single readings can be large; an effect the other way counts as inactive or inconclusive. Unless noted, % is scaled to controls: 0 for no effect and ±100 for the full control effect.

SMILES	AmpC inh detg	FMDV antiviral	HCMV inh	HCV inhibitor	AmpC no deterg
Cc1cc(O)c(C)c(O)c1/C=N/NC(=O)c1cccnc1	-11%	36%	-97*	13µM*	-10%
Cc1cc(Br)ccc1SCC(=O)OCC(O)=C(C#N)c1nc2ccccc2[nH]1	.	-7%	-9	7%	.
COCCNC(=O)/C(C#N)=C/c1cccc(NC(=O)c2ccccc2Cl)c1	-6%	0%	65	14%	-33%
O=C(CCS(=O)(=O)c1nc(-c2cccs2)cc(C(F)(F)F)n1)Nc1cccc(O)c1	7%	22µM*	-99*	.	.
Cc1ccc(S(=O)(=O)c2nnn(CC(=O)Nc3ccccc3C)c2N)cc1C	12%	-7%	14	.	.
COC(=O)c1ccccc1CON1C(=O)C(C)(C)N(OCc2ccccc2C(=O)OC)C(=O)C1(C)C	-10%	-25%	9	14µM*	133%
O=S(=O)(NCCc1nnc2ccc(SCc3ccc(C(F)(F)F)cc3)nn12)c1ccccc1	-7%	-18%	-39	.	.
O=Nc1c(O)c2ccccc2c2ccccc12	.	11µM*	-98*	?	.
CCOC(=O)c1ccc(NC(=O)C2Cc3ccccc3CN2S(=O)(=O)c2ccc(Cl)cc2)cc1 (stereo not drawn)	1%	-24%	-31	.	.
COc1ccc(N2CCN(C(=O)c3cccc(-n4c(C)nc5cccnc54)c3)CC2)cc1	9%	?	0	.	.
Cc1cc(NC(=O)CSc2nc(-c3cccs3)cc(C(F)(F)F)n2)no1	?	.	?	?	-50%
CCOc1ccc(C(=O)Nc2ccc(C(=O)N3CCOCC3)cc2)c(OCC)c1	1%	-7%	82	14µM*	81%
CCOc1ccc(NC(=O)C2C3C=CC4(O3)C2C(=O)N(Cc2cccnc2)C4C(=O)NC2CCCCC2)cc1 (stereo not drawn)	2%	24%	.	-8%	-4%
CCOC(=O)c1c(C)[nH]c(C(=O)N/N=C/c2ccc(Br)cc2)c1C	-9%	-19%	-77*	?	-29%
Cc1ccc(N(CC(=O)Nc2ccccc2-c2ccccc2)S(=O)(=O)c2ccccc2)cc1	?	-10%	-70*	10µM*	-19%
COc1ccc(CN2C[C@H](COCc3ccccc3)Oc3cccc(F)c3S2(=O)=O)cc1	.	.	-19	.	.
Cc1nnc(C)n1/N=C/c1c(O)ccc2ccccc12	-7%	-6%	12	2%	-28%
COc1ccccc1Oc1ccc2c(c1)C(=O)N(c1cccc3ncccc13)C2=O	-8%	20µM*	-19	?	1%
Cc1ccc(CCNC(=O)CN(c2ccc(C(C)C)cc2)S(=O)(=O)c2c(C)nn(C)c2C)cc1	12%	-21%	-11	.	.
CC(C)c1ccc(C2C3=C(CC(C)(C)CC3=O)NC3=C2C(=O)c2ccccc23)cc1 (stereo not drawn)	-3%	-1%	-72*	11µM*	-37%
CCOC(=O)c1c(C)[nH]c(NC(=O)NNC(=O)c2ccc(OC)cc2)c1C	-7%	-12%	-21	-3%	-5%
COc1ccc2[nH]cc(/C=N/NS(=O)(=O)c3ccc(C)cc3)c2c1	8%	-21%	-64*	11µM*	-47%
Cc1ccc(C(C)CCN2CCOc3ccc(CN4CCOCC4)cc3C2)o1 (stereo not drawn)	.	-8%	.	.	.
O=C(C1=C(c2ccccc2)C(=O)c2ccccc2C1=O)c1ccccc1	?	10µM*	-99*	10µM*	-6%
CCN(CC)CC(=O)N1c2ccccc2Oc2c(c(=O)n(C)c(=O)n2C)C1c1cccc([N+](=O)[O-])c1 (stereo not drawn)	-1%	8%	43	-7%	20%
SMILES	AmpC inh detg	FMDV antiviral	HCMV inh	HCV inhibitor	AmpC no deterg
Cc1cc(NC(=O)CCCS(=O)(=O)c2nc(-c3cccs3)cc(C(F)(F)F)n2)no1	0%	?	123	11µM*	-7%
CC(=O)c1cccc(Nc2nc(-c3sc(C)nc3C)cs2)c1	0%	?	3	8.9µM*	76%
CC(C)(C)C(C)(C)CN=CN1c2ccccc2-n2cccc2C1c1cccc(F)c1 (stereo not drawn)	.	.	-5	.	.
COc1cccc(-c2n[nH]c3c2CCC3)c1	3%	14%	-4	-7%	-17%
CCOC(=O)C1(Cc2cccc(Cl)c2)CCCN(C(=O)c2ccco2)C1 (stereo not drawn)	-4%	-3%	10	-6%	63%
Cc1ccc(NC(=O)C2CCN(c3nc4ccccc4[nH]3)CC2)c(C)c1	9%	7%	0	.	.
Cc1ccc(O)c(-c2cc(-c3cccc(F)c3)n[nH]2)c1	-11%	36%	69	10µM*	-39%
CCOC(=O)N1CCN(C(=O)c2ccc3c(c2)N(Cc2cc(C)ccc2C)C(=O)c2ccccc2S3=O)CC1 (stereo not drawn)	-3%	?	-88*!	?	237%
COc1ccc(Nc2nn3c(=O)c4cc5c(cc4nc3s2)OCO5)c(OC)c1	11%	1%	22	.	.
O=C(O)c1ccc2nc(-c3ccccc3)sc2c1	-10%	2.5µM*	?	0%	-3%
Fc1ccc(NC(=S)Nc2cccc3cnccc23)cc1	-2%	-10%	-32	-26%	-19%[11.4 µM]
CCOCCCn1c(=S)[nH]c2cc(C(=O)NCCCN(CC)CC)ccc2c1=O	-7%	-13%	?	?	-23%
COCCNC(=O)C1(C)CCCN(Cc2ccc(C)c3ccccc23)C1 (stereo not drawn)	.	-14%	0	.	.
Cc1n[nH]c(C)c1CCc1nc2c3ccccc3nc(SCC(=O)Nc3ccc(F)cc3)n2n1	-4%	?	-68*	.	.
Cc1c(C=O)c(C=O)c(C)n1Cc1ccccc1	6%	?	-81*	?	-17%
Cc1cccc(C(=O)N2CCN(Cc3nc4sc5c(c4c(=O)[nH]3)CCCC5)CC2)c1	5%	-15%	15	-14%	4%
COC(=O)C(CC(=O)c1ccc(Cl)cc1)c1ccccc1 (stereo not drawn)	.	4%	-101*	3%	.
Cc1ccc(S(=O)(=O)N2CCCCC2)cc1C(=O)OC1CCCCC1=O (stereo not drawn)	-3%	3%	0	?	16%
Nc1nonc1-n1nnc(C(=O)N/N=C/c2ccc(Cl)cc2Cl)c1CN1CCOCC1	-15%	9%	-16	?	-14%
COc1ccc(Br)cc1CNc1ccc2[nH]c(=O)[nH]c2c1	-7%	-20%	?	?	-9%[2.29 µM]
Cc1ccc(NC(=O)CSc2nc3c(cc2C#N)C(=O)CCC3)cc1S(=O)(=O)N(C)C	?	?	-69*	?	-18%
COc1ccc2cc(S(=O)(=O)c3ccccc3)c(=O)oc2c1	-5%	-30%	-22	4%	-24%
CC(C)Cc1nc2cc(NS(=O)(=O)N(C)C)cc(C(=O)N3CC4(C)CC3CC(C)(C)C4)c2n1C (stereo not drawn)	.	23%	.	.	.

Screening data from PubChem BioAssay.
